In PubChem BioAssay one finds composite z-score and z-score data, which are given here for 16 compounds.

The source made the active and inactive calls.

In assay [1] the test system is Plasmodium falciparum Sir2 (PF13_0152, Sir2A). Nature of the assay: pfSir2 binders on small-molecule microarrays, primary screen, biochemical, small-molecule microarray, 635 nm fluorescence (AID 1098).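 Also: score merges spot fluorescence intensity with its signal-to-noise ratio.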 As to conditions: small-molecule microarray binding, fluorescence 635 nm; higher = more signal.
A short description of assay [2]: small-molecule microarray binders of probe aDKK1, primary screen, biochemical, biotinylated probe, 635/667 nm fluorescence (AID 1099).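 Also: score merges 667nm spot fluorescence with signal to noise across triplicate slides; reference of the scale not given here.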 The conditions noted are these: higher = more signal.
Assay [3] in a line: small-molecule microarray binders of probe aCHRDL2, primary screen, biochemical, biotinylated probe, 635/667 nm fluorescence (AID 1100). As to conditions: higher = more signal.
Assay [4] can be described thus: splicing luciferase reporter signal modulators, primary screen, spliceosome inhibition project, cell-based, HEK293, splice +/- reporter (AID 1101).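 Also: HEK293 cells carrying a splicing-competent luciferase reporter gene; test concentration not given here.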 The conditions noted are these: luminescence, 24 h, higher = more signal, called active from +8 up or from −8 down. Background: A reporter such as luciferase makes a cellular process visible.
The target of assay [5] is Fibroblast growth factor 10 (Homo sapiens) (UniProt O15520). In words: FGF10 binders on small-molecule microarrays, primary screen, biochemical, small-molecule microarray, 635 nm fluorescence (AID 1102). The conditions noted are these: FGF10 binding, fluorescence 635 nm, higher = more signal.
Sequence of Fibroblast growth factor 10 (Homo sapiens) (O15520 whole entry, looked up): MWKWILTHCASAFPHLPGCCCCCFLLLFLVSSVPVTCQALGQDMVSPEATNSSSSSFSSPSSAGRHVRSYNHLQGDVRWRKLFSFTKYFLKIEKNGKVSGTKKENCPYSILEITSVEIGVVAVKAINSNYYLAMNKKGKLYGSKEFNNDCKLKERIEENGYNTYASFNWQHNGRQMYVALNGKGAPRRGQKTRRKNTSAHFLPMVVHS
The test system of assay [6] is glycogen synthase kinase-3 (GSK3A per assay name; protocol says GSK3B). In words: GSK3 binders on small-molecule microarrays, primary screen, biochemical, small-molecule microarray, 635 nm fluorescence, GSK3A (AID 1103). Also: the record names both GSK3A and GSK3B. As to conditions: small-molecule microarray binding, fluorescence 635 nm; higher = more signal.
Assay [7] addresses Epidermal growth factor receptor (Homo sapiens) (UniProt P00533). In words: EGFR binders on small-molecule microarrays, primary screen, biochemical, small-molecule microarray, 635 nm fluorescence (AID 1104).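 Also: score merges 667 nm emission intensity with spot signal to noise over triplicate slides.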 The conditions noted are these: EGFR binding, higher = more signal.
Assay [8] concerns the target Follistatin-related protein 3 (Homo sapiens) (UniProt O95633). In words: FSTL3 binders on small-molecule microarrays, primary screen, biochemical, small-molecule microarray, 635 nm fluorescence (AID 1105).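 Also: score merges emission near 667 nm and signal to noise per printed spot across three slides.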 The conditions noted are these: FSTL3 binding, higher = more signal.
Assay [9] deals with Dickkopf-related protein 1 (Homo sapiens) (UniProt O94907). Nature of the assay: DKK1 binders on small-molecule microarrays, primary screen, biochemical, small-molecule microarray, 635 nm fluorescence scan (AID 1106).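 Also: score merges emission near 667 nm with signal to noise over three replicate slides.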 As to conditions: DKK1 binding, higher = more signal.
Sequence of Dickkopf-related protein 1 (Homo sapiens) (O94907 whole entry, looked up): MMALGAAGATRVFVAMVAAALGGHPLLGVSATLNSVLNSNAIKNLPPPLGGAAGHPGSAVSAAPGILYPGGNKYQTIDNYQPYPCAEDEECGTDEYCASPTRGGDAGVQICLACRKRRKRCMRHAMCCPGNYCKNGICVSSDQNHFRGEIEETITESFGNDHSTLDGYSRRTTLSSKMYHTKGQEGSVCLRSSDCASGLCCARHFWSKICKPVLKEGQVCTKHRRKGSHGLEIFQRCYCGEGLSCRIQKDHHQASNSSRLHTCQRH
The test system of assay [10] is Inhibin beta A chain (activin A). Nature of the assay: INHBA (activin A) binders on microarrays, primary screen, biochemical, small-molecule microarray, 635 nm fluorescence scan (AID 1107).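 Also: mouse activin A protein probed at 4.33 µg/mL on printed slides; score merges bound-protein fluorescence near 667 nm with spot signal-to-noise.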 The conditions noted are these: small-molecule microarray binding, higher = more signal.

Sequence of Epidermal growth factor receptor (Homo sapiens) (P00533 whole entry, looked up): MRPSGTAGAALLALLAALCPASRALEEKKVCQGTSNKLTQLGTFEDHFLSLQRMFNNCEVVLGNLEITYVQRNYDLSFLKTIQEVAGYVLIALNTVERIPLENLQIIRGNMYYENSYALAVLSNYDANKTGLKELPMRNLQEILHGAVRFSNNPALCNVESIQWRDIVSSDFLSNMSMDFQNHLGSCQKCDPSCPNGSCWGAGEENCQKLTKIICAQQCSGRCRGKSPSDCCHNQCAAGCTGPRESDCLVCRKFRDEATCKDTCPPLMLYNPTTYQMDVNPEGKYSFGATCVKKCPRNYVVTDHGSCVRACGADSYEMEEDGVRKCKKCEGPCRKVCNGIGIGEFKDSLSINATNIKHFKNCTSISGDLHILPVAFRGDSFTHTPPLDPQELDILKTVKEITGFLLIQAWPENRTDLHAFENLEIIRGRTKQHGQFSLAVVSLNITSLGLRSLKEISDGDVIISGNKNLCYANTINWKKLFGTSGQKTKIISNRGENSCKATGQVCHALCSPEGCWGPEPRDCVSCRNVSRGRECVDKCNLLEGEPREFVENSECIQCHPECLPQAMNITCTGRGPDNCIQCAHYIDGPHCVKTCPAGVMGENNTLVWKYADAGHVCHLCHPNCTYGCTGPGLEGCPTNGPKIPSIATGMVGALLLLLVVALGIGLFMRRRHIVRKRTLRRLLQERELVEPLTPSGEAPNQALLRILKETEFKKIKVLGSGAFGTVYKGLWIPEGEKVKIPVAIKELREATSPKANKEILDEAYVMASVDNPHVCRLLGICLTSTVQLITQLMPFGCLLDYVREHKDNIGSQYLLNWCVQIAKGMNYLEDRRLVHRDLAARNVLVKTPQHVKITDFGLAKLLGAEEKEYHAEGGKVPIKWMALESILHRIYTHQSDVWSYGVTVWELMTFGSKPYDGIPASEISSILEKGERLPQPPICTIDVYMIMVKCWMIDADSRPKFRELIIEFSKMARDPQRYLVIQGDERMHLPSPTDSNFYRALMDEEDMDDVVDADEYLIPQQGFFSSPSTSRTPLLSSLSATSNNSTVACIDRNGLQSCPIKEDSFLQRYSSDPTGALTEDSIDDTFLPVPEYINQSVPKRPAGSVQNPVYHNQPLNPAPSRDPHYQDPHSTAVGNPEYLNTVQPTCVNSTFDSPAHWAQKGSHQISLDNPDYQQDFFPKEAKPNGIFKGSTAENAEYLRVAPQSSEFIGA
Sequence of Follistatin-related protein 3 (Homo sapiens) (O95633 whole entry, looked up): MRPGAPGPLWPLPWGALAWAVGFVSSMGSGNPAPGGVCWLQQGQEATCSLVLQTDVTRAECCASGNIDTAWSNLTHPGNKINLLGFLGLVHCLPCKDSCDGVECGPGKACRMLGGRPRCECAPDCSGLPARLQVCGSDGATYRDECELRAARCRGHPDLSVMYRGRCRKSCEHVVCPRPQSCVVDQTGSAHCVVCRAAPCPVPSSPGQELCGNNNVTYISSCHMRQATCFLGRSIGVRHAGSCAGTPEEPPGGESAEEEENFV

As to `CC(C)N1C(=O)C[C@@](C(=O)NC2CC2)(c2ccc([N+](=O)[O-])cc2)[C@H]1c1ccc(CO)cc1`, the composite z-score in [1] was -0.66; in assay [2], 0.34; in [3], 0.993; in [5] it was -0.576; in assay [6], -0.3; in [7], -1.18. Besides, the composite z-score in [8] is -1.1; in assay [9], -0.674; in [10] it was -1.48. Moreover, the z-score in assay [4] is -1.34 (inactive).
Consider `COC(=O)[C@@]1(Cc2ccccc2)[C@H]2c3cc(C(=O)N4CCCC4)n(CCc4ccccn4)c3C[C@H]2CN1C(=O)c1ccccc1`, for which the composite z-score in [1] is 1.04; in assay [2], 0.897; in assay [3], 1.02; in assay [5] it was 0.874; in assay [6], 1.14; in assay [7] it was 0.142. The composite z-score in assay [8] was 0.921; in assay [9], -0.37; in [10], 1.11. The z-score in [4] was -2.09 (inactive).
As to `CC1=C2[C@@H](CCc3ccccc3)OB(O)C[C@@H]2[C@@H]2C(=O)N(Cc3ccccc3)C(=O)[C@@H]2C1`, the composite z-score was 0.294 in [1]; -0.155 in assay [2]; -0.395 in assay [3]; 0.631 in assay [5]; 0.717 in assay [6]; 0.427 in assay [7]. Also, the composite z-score turned out to be 0.746 in assay [8], 0.405 in assay [9] and 0.654 in [10]. Besides, the z-score in [4] was 0.81 (inactive).
For the compound `C#CCN(Cc1ccccc1Br)[C@H](/C=C/c1ccccc1)[C@@H](O)Cc1ccccc1`, the composite z-score in [1] was -0.699; in [2] it was 0.12; in [3] it was 0.857; in [5], -0.636; in assay [6], -0.705; in assay [7], -1.45. Also, the composite z-score in [8] is -1.21; in assay [9] it was -1.42; in assay [10], 1.35. Also, the z-score in [4] is -1.51 (inactive).
Take `CC[C@@H]1C=C(C(=O)O)[C@H](c2ccc(C#N)cc2)N1S(=O)(=O)c1ccc(C)cc1`: the composite z-score in assay [1] is 1.1; in [2], 0.313; in assay [3], 0.863; in [5], 0.396; in assay [6], 0.39; in [7], -0.967. Moreover, the composite z-score in assay [8] is -0.406; in assay [9] it was -1.22; in assay [10], 0.264. The z-score in assay [4] is 0.552 (inactive).
Turning to `CC[C@@H]1O[Si](C(C)C)(C(C)C)c2c1cc(-c1cc(C)c(OC)c(C)c1)nc2-c1ccc(Oc2ccccc2)cc1`, the composite z-score in [1] is -0.551; in assay [2], 0.825; in [3], -0.0144; in assay [5], 0.0008; in [6], -0.732; in assay [7], -0.451. Besides, the composite z-score is -0.452 in assay [8], -0.497 in [9] and 0.135 in assay [10]. Besides, the z-score in [4] is -0.166 (inactive).
With `CCCCCN1CC=CC23O[C@@H]4C=CCCOC(=O)C4[C@H]2C(=O)N(CCCCCCO)[C@@H]3C1=O` (stereo not given in full), the composite z-score was 0.788 in assay [1]; -0.467 in assay [2]; -0.272 in assay [3]; 0.0027 in assay [5]; -0.284 in [6]; -0.547 in [7]. Besides, the composite z-score is -1.01 in [8], -0.69 in [9] and -0.206 in [10]. The z-score in [4] is 2.61 (inactive).
As for `CN(C)c1ccc(C(O)C2C=CC3C(=O)NC(=O)C3N2Nc2ccccn2)cc1` (stereo not given), the composite z-score was determined as 1.15 in assay [1]; 0.206 in assay [2]; 0.201 in assay [3]; 0.79 in assay [5]; 0.464 in [6]; 0.729 in [7]. The composite z-score was found to be 1.45 in assay [8], 1.3 in [9] and 0.921 in assay [10]. In [4], the z-score was 0.936 (inactive).
Regarding `CCCC#C[Si](O[C@H](CC)c1cn([C@H](C)c2ccccc2)nn1)(C(C)C)C(C)C`, the composite z-score in assay [1] was 0.2; in [2], 0.313; in assay [3], -0.212; in [5] it was 0.568; in assay [6], 0.588; in [7], 0.564. Further, the composite z-score is 0.47 in assay [8], 0.285 in assay [9] and -0.348 in [10]. The z-score in assay [4] is -0.383 (inactive).
With `CCOC(=O)C1=C[C@@H](C(C)C)N(S(=O)(=O)c2ccc(C)cc2)[C@H]1c1ccc(C(F)(F)F)cc1`, the composite z-score in assay [1] came to 0.794; in [2] it was 0.374; in [3], 0.703; in assay [5] it was 0.896; in assay [6], 0.898; in [7], 0.593. For the same compound, the values for the composite z-score in assay [8], in [9] and in [10] were 1.39, 0.441 and 0.372, respectively. Further, in assay [4], the z-score is 0.317 (inactive).
As to `COC(=O)[C@]1(CCS(=O)(=O)c2ccccc2)N=C(c2ccc(OCCCO)cc2)O[C@@H]1c1ccccc1N=[N+]=[N-]`, the composite z-score in assay [1] was 1.62; in assay [2], 0.99; in [3] it was 1.12; in [5] it was 1.3; in assay [6], 1.3; in assay [7] it was 0.416. Further, the values for the composite z-score in assay [8], in [9] and in assay [10] were 1.2, 0.666 and 0.199, respectively. Besides, in [4], the z-score was -0.571 (inactive).
Turning to `COc1ccc(C(=O)Nc2ccc(CN3C(=O)[C@]4(O[C@H](CC(=O)N5Cc6ccccc6C[C@H]5CO)[C@@H]([Si](C)(C)c5ccc(OC)cc5)[C@@H]4C)c4ccccc43)cc2)cc1`, the composite z-score in assay [1] is 1.57; in assay [2], -0.196; in assay [3], -0.165; in assay [5], 1.06; in assay [6], 0.837; in [7] it was 0.749. In addition, the composite z-score is 0.833 in assay [8], 0.786 in assay [9] and 0.518 in assay [10]. Further, the z-score in [4] was -1.18 (inactive).
`C=CCC(OC(C)=O)[C@@H]1[C@@H](N(Cc2cc3ccccc3o2)C(=O)Cc2ccc(F)cc2)c2cc(OCCCO)ccc2N1C(=O)Cc1ccc2ccccc2c1` (stereo not given in full): the composite z-score in assay [1] was -0.255; in assay [2] it was -0.203; in assay [3] it was 0.426; in assay [5] it was -0.108; in assay [6] it was -0.657; in assay [7], -0.805. The values for the composite z-score in assay [8], in assay [9] and in assay [10] were -0.656, -0.607 and 0.779, respectively. In [4], the z-score was -0.123 (inactive).
With `COc1ccc(C#Cc2ccc3c(c2)[C@]2(C(=O)N3)[C@H](c3ccc(OCCO)cc3)N3[C@H](c4ccccc4)[C@H](c4ccccc4)OC(=O)[C@H]3[C@@H]2C(=O)NC[C@H](O)c2ccccc2)cc1`, the composite z-score was 0.614 in [1]; 0.0477 in [2]; -0.0975 in assay [3]; 0.882 in assay [5]; 0.72 in assay [6]; 0.342 in [7]. Besides, the composite z-score in assay [8] is 1.08; in [9], 0.301; in assay [10] it was -0.177. Also, the z-score in assay [4] was -0.124 (inactive).
Turning to `C=C(COC)/C(=C/C[C@H](OC(=O)c1ccncc1)c1ccccc1OCCO)c1cc(C(=O)OC)ccc1OC`, the composite z-score in assay [1] was 0.515; in [2], -0.0213; in assay [3] it was -0.331; in [5] it was 1.25; in assay [6], 0.684; in assay [7] it was 0.0709. Further, the composite z-score in assay [8] amounted to 1.33; in [9], 0.242; in assay [10], 1. Moreover, the z-score in assay [4] was -0.0627 (inactive).
For `C=CCC(OC(C)=O)[C@@H]1[C@@H](N(Cc2cccc3ccccc23)C(=O)Cc2ccc(OC)cc2)c2cc(OCCCO)ccc2N1C(=O)c1ccc(-c2ccccc2)cc1` (stereo not given in full), the composite z-score in [1] is -0.203; in [2], 0.0699; in assay [3], 0.44; in assay [5] it was -0.249; in [6], -0.179; in [7], 0.347. The results for the composite z-score in assay [8], in assay [9] and in assay [10] were -0.0555, -0.324 and 1.43, respectively. In addition, in assay [4], the z-score is -0.279 (inactive).
